# Several values for one entry are separate records, joined by “and”; a condition that tells them apart may be missing. Equal entries are not always repeated. About 2,000 (36%) of roughly 5,500 compounds were called active. Inconclusive results (about 18%) are left out. No stated cut-off is given here; in the data, active means normalized growth mostly below about 0.91 (no sharp cut-off); inconclusive means no clear call, values can overlap the other calls; inactive means mostly above about 0.92. Some of the results follow.
# Assay: chemical genetic growth profiling, strain panel (AID 1159580);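 further: tested at 20 µM; growth read once vehicle control cultures reached saturation at 30 °C; 1 = growth at the plate median or of vehicle wells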
# Conditions: S. cerevisiae deletion strains, growth OD
smiles,measurement,setting,value
O=C1c2c(O)ccc(O)c2C(=O)c2c(NCCNCCO)ccc(NCCNCCO)c21,normalized growth,"locus YEL061C, strain CIN8, stronger effect = lower value",1.02 (inactive)
same,normalized growth,"locus YER002W, strain NOP16, stronger effect = lower value",1.05 (inactive)
same,normalized growth,"locus YER015W, strain faa2, stronger effect = lower value",0.865 (active)
same,normalized growth,"locus YER016W, strain bim1, stronger effect = lower value",0.793 (active)
same,normalized growth,"locus YER110C, stronger effect = lower value",1.07 (inactive)
same,normalized growth,"locus YER111C, strain swi4, stronger effect = lower value",0.397 (active)
same,normalized growth,"locus YER155C, strain BEM2 (second series), stronger effect = lower value",0.965 (inactive)
same,normalized growth,"locus YER155C, strain BEM2, stronger effect = lower value",1.04 (inactive)
same,normalized growth,"locus YER167W, strain BCK2, stronger effect = lower value",0.96 (inactive)
same,normalized growth,"locus YFR010W, strain ubp6, stronger effect = lower value",0.564 (active)
same,normalized growth,"locus YGL078C, strain dbp3, stronger effect = lower value",0.942 (inactive)
same,normalized growth,"locus YGL086W, strain mad1, stronger effect = lower value",1.01 (inactive)
same,normalized growth,"locus YGL167C, strain pmr1, stronger effect = lower value",0.619 (active)
same,normalized growth,"locus YGL173C, strain kem1, stronger effect = lower value",0.57 (active)
same,normalized growth,"locus YGL227W, strain vid30, stronger effect = lower value",1.08 (inactive)
same,normalized growth,"locus YGL240W, strain doc1, stronger effect = lower value",0.696 (active)
same,normalized growth,"locus YGL248W, strain PDE1, stronger effect = lower value",1.02 (inactive)
same,normalized growth,"locus YGL253W, strain hxk2, stronger effect = lower value",0.738 (active)
same,normalized growth,"locus YGR078C, strain PAC10, stronger effect = lower value",1.01 (inactive) and 1.07 (inactive)
same,normalized growth,"locus YGR135W, strain pre9, stronger effect = lower value",0.942 (inactive)
same,normalized growth,"locus YGR252W, strain gcn5, stronger effect = lower value",0.924 (inactive)
same,normalized growth,"locus YHR013C, strain ard1, stronger effect = lower value",0.878 (inactive)
same,normalized growth,"locus YHR027C, strain rpn1, stronger effect = lower value",0.756 (active)
same,normalized growth,"locus YHR030C, strain SLT2, stronger effect = lower value",1.03 (inactive) and 0.713 (active)
same,normalized growth,"locus YHR079C, strain IRE1 (second series), stronger effect = lower value",1 (inactive)
same,normalized growth,"locus YHR079C, strain IRE1, stronger effect = lower value",0.951 (inactive)
same,normalized growth,"locus YHR094C, strain hxt1, stronger effect = lower value",1.05 (inactive)
same,normalized growth,"locus YHR129C, strain ARP1, stronger effect = lower value",1.02 (inactive)
same,normalized growth,"locus YHR142W, strain chs7, stronger effect = lower value",0.582 (active)
same,normalized growth,"locus YHR200W, strain rpn10, stronger effect = lower value",0.985 (inactive)
same,normalized growth,"locus YIL066C, strain RNR3, stronger effect = lower value",0.992 (inactive)
same,normalized growth,"locus YIL073C, strain SPO22, stronger effect = lower value",0.917 (inactive)
same,normalized growth,"locus YIL125W, strain kgd1, stronger effect = lower value",0.986 (inactive)
same,normalized growth,"locus YIR030C, strain dcg1, stronger effect = lower value",1.02 (inactive)
same,normalized growth,"locus YJL092W, strain hpr5, stronger effect = lower value",0.609 (active)
same,normalized growth,"locus YJL095W, strain BCK1 (second series), stronger effect = lower value",0.482 (active)
same,normalized growth,"locus YJL095W, strain BCK1, stronger effect = lower value",0.916 (inactive) and 0.755 (active)
same,normalized growth,"locus YJL115W, strain asf1, stronger effect = lower value",0.321 (active)
same,normalized growth,"locus YJL129C, strain trk1, stronger effect = lower value",0.306 (active)
same,normalized growth,"locus YJL134W, strain LCB3, stronger effect = lower value",1.04 (inactive)
same,normalized growth,"locus YJL154C, strain vps35, stronger effect = lower value",1.05 (inactive)
same,normalized growth,"locus YJL164C, strain tpk1, stronger effect = lower value",0.735 (active)
same,normalized growth,"locus YJL166W, strain qcr8, stronger effect = lower value",0.858 (active)
same,normalized growth,"locus YJL168C, strain set2, stronger effect = lower value",1.05 (inactive)
same,normalized growth,"locus YJL187C, strain SWE1 (second series), stronger effect = lower value",0.968 (inactive)
same,normalized growth,"locus YJL187C, strain SWE1, stronger effect = lower value",0.997 (inactive)
same,normalized growth,"locus YJR043C, strain POL32, stronger effect = lower value",0.779 (active)
